Read-out in assay [1]: Interleukin-8 (IL8), CXCL8 (gene 3576)
Description: BSK_3C_IL8: BioMAP Diversity Plus: 3C Assay for Interleukin-8 (IL8) Biomarker Activity (AID 2283020). The following applies: primary human endothelial cells (HUVEC); actives raise or lower the signal. Put shortly: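 HUVEC, 3C stimulation; 24 h compound exposure; IL-8 read by ELISA; gain or loss of signal fitted relative to DMSO control.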

Read-out in assay [2]: Monokine induced gamma interferon (MIG), CXCL9 (gene 4283)
Description: BSK_3C_MIG: BioMAP Diversity Plus: 3C Assay for Monokine induced gamma interferon (MIG) Biomarker Activity (AID 2283021).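 For AC50: MIG protein level measured by immunoassay in the treated endothelial cultures.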 The settings on record: primary human endothelial cells (HUVEC); actives raise or lower the signal. Put shortly:
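HUVEC, 3C system; 24 h chemical exposure; MIG by ELISA; bidirectional fit vs DMSO baseline.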

Assay [3] addresses human Vitamin D Receptor (VDR), VDR (gene 7421) (UniProt P11473). Description: ATG_VDR_TRANS: Attagene TRANS-FACTORIAL HepG2 Assay for human Vitamin D Receptor (VDR) (AID 2283022; active = hit-call score of the fitted dose curve at least 0.9, where 1 is the maximum). In short, it runs like this: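 Transactivation by an exogenous VDR-Gal4 chimera in transiently transfected HepG2 cells was measured as reporter transcript level 24 hours after chemical treatment. RT-PCR products were analysed by capillary electrophoresis and fitted in the positive direction relative to DMSO.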

Assay [4] can be described thus: BSK_3C_SRB: Viability Assessment in the BioMAP Diversity Plus: 3C Assay (AID 2283023).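 Note: fitted both ways against DMSO so a hit may be signal rise or drop.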 The settings on record: primary human endothelial cells (HUVEC). Put shortly: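 Cytotoxicity readout in parallel HUVEC 3C cultures: after 24 h compound exposure, cells fixed with 10% TCA, stained with 0.1% SRB and read at 560 nm. Gain or loss relative to DMSO fitted.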
Read-out in assay [5]: Matrix Metallopeptidase 1 (MMP1), MMP1 (gene 4312)
Description: BSK_BE3C_MMP1: BioMAP Diversity Plus: BE3C Assay for Matrix Metallopeptidase 1 (MMP1) Biomarker Activity (AID 2283024). The settings on record: primary human bronchial epithelial cells; actives raise or lower the signal. In short, it runs like this:
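ELISA read-out of MMP1 in human lung bronchial epithelial primary cultures, 24 h post-dose; bidirectional curve fit vs DMSO baseline, gain or loss of signal scored.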

Read-out in assay [6]: Pselectin, SELP (gene 6403)
Nature of the assay: BSK_4H_Pselectin: BioMAP Diversity Plus: 4H Assay for Pselectin Biomarker Activity (AID 2283026). The settings on record: primary human endothelial cells (HUVEC); actives raise or lower the signal. Put shortly: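 HUVEC, 24 h chemical exposure; P-selectin read by ELISA. Bidirectional curve fit vs DMSO baseline; gain or loss of signal scored.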

The nature of assay [7]: BSK_4H_SRB: Viability Assessment in the BioMAP Diversity Plus: 4H Assay (AID 2283027).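 For AC50: curves fitted both ways versus DMSO so AC50 may be loss or gain.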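 Note: cells exposed to compound for 24 h before staining.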 The settings on record: primary human endothelial cells (HUVEC). In short, it runs like this:
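Cytotoxicity readout: sulforhodamine B (0.1%) staining of total protein after 10% TCA fixation, measured at 560 nm in human umbilical vein endothelium at 24 h. DMSO set the baseline; fitting was bidirectional.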

Assay [8] in a line: BSK_BE3C_SRB: Viability Assessment in the BioMAP Diversity Plus: BE3C Assay (AID 2283028).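 For AC50: fitted both ways so AC50 may mark signal gain or loss versus DMSO.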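 Note: measured 24 h after chemical dosing.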 The settings on record: primary human bronchial epithelial cells. Put shortly:
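Cytotoxicity read-out: SRB (0.1%) staining of TCA-fixed (10%) human lung bronchial epithelial cells, absorbance 560 nm, 24 h post-dosing. Curves fitted both directions relative to DMSO.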

Read-out in assay [9]: Thrombomodulin, THBD (gene 7056)
Nature of the assay: BSK_3C_Thrombomodulin: BioMAP Diversity Plus: 3C Assay for Thrombomodulin Biomarker Activity (AID 2283029). The following applies: primary human endothelial cells (HUVEC); actives raise or lower the signal. In short, it runs like this: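 HUVEC, 3C conditions; compound 24 h; thrombomodulin by ELISA; bidirectional curve fit vs DMSO baseline; parallel SRB total-protein staining for cytotoxicity.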

Read-out in assay [10]: Urokinase-type plasminogen activator receptor (uPAR), PLAUR (gene 5329)
Nature of the assay: BSK_4H_uPAR: BioMAP Diversity Plus: 4H Assay for Urokinase-type plasminogen activator receptor (uPAR) Biomarker Activity (AID 2283030). The following applies: primary human endothelial cells (HUVEC); actives raise or lower the signal. Put shortly:
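uPAR level read by ELISA on HUVEC cultures (BioMAP 4H) 24 h post-dosing, analyzed for gain or loss relative to DMSO. Parallel SRB staining assessed overt cytotoxicity.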

Read-out in assay [11]: Vascular endothelial growth factor receptor 2 (Homo sapiens) (UniProt P35968)
Nature of the assay: BSK_4H_VEGFRII: BioMAP Diversity Plus: 4H Assay for Vascular endothelial growth factor receptor 2 (VEGFR2) Biomarker Activity (AID 2283031).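 For AC50: cell-surface VEGFR2 protein level quantified by ELISA.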 The settings on record: primary human endothelial cells (HUVEC); actives raise or lower the signal. In short, it runs like this: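 Measured by ELISA after 24 h of compound treatment: VEGFR2 on primary human umbilical vein endothelial cells, fitted in both directions relative to DMSO. Parallel cultures received SRB staining (560 nm) for overt cytotoxicity.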

Read-out in assay [12]: Human Leukocyte Antigen - DR isotype (HLADR), HLA-DRA (gene 3122)
Description: BSK_BE3C_HLADR: BioMAP Diversity Plus: BE3C Assay for Human Leukocyte Antigen - DR isotype (HLADR) Biomarker Activity (AID 2283032). The following applies: primary human bronchial epithelial cells; actives raise or lower the signal. In short, it runs like this: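 Primary human bronchial epithelial cells (BE3C); 24 h chemical exposure; HLA-DR by ELISA; bidirectional curve fit vs DMSO baseline.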

Read-out in assay [13]: Vascular cell adhesion molecule 1 (VCAM1), VCAM1 (gene 7412)
Nature of the assay: BSK_4H_VCAM1: BioMAP Diversity Plus: 4H Assay for Vascular cell adhesion molecule 1 (VCAM1) Biomarker Activity (AID 2283033).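 For outcome: cell-surface VCAM-1 protein measured by ELISA.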 The following applies: primary human endothelial cells (HUVEC); actives raise or lower the signal. Put shortly: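 HUVEC, 24 h post-dose; VCAM-1 by ELISA. Bidirectional curve fit vs DMSO baseline. Parallel SRB total-protein stain (0.1% SRB after 10% TCA fixation, 560 nm) for cytotoxicity.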

Read-out in assay [14]: Interferon-gamma inducible Protein 10 (IP10), CXCL10 (gene 3627)
Nature of the assay: BSK_BE3C_IP10: BioMAP Diversity Plus: BE3C Assay for Interferon-gamma inducible Protein 10 (IP10) Biomarker Activity (AID 2283034). The settings on record: primary human bronchial epithelial cells; actives raise or lower the signal. In short, it runs like this: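 ELISA readout of IP-10 in BE3C system: primary human bronchial epithelial cells, 24 h post-dosing; bidirectional curve fit vs DMSO baseline.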

Read-out in assay [15]: Monokine induced gamma interferon (MIG), CXCL9 (gene 4283)
Nature of the assay: BSK_BE3C_MIG: BioMAP Diversity Plus: BE3C Assay for Monokine induced gamma interferon (MIG) Biomarker Activity (AID 2283035).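 For outcome: MIG protein measured by ELISA in BE3C cultures after 24 h of dosing.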 The following applies: primary human bronchial epithelial cells; actives raise or lower the signal. Put shortly: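 hu bronchial epithelial 1° cells, 24 h cpd; MIG by ELISA; bidirectional fit, DMSO = baseline.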

Read-out in assay [16]: Plasminogen activator inhibitor-1 (PAI1), SERPINE1 (gene 5054)
Nature of the assay: BSK_BE3C_PAI1: BioMAP Diversity Plus: BE3C Assay for Plasminogen activator inhibitor-1 (PAI1) Biomarker Activity (AID 2283037). The settings on record: primary human bronchial epithelial cells; actives raise or lower the signal. Put shortly: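 ELISA read-out of PAI-1 from human bronchial epithelial primary cells, 24 h post-dosing; bidirectional curve fit vs DMSO baseline, gain or loss of signal scored.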

Read-out in assay [17]: urokinase plasminogen activator (uPA), PLAU (gene 5328)
Nature of the assay: BSK_BE3C_uPA: BioMAP Diversity Plus: BE3C Assay for urokinase plasminogen activator (uPA) Biomarker Activity (AID 2283038).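 For outcome: uPA protein level quantified by ELISA in cell cultures; uPA read one day after compound addition.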 The settings on record: primary human bronchial epithelial cells; actives raise or lower the signal. Put shortly:
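ELISA for uPA on human primary bronchial epithelial cultures 24 h post-treatment, gain or loss against DMSO. Parallel SRB staining (0.1% after 10% TCA fixation, 560 nm) assessed overt cytotoxicity.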

Read-out in assay [18]: Urokinase-type plasminogen activator receptor (uPAR), PLAUR (gene 5329)
Nature of the assay: BSK_BE3C_uPAR: BioMAP Diversity Plus: BE3C Assay for Urokinase-type plasminogen activator receptor (uPAR) Biomarker Activity (AID 2283039).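 For outcome: uPAR protein level measured by ELISA on the cells; cells exposed to compound for one day before measurement.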 The settings on record: primary human bronchial epithelial cells; actives raise or lower the signal. Put shortly: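 ELISA readout of uPAR on human lung primary bronchial epithelial cells, 24 h post-dosing. Bidirectional curve fit relative to DMSO vehicle baseline; gain or loss of signal both scored.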

The nature of assay [19]: BSK_3C_Vis: BioMAP Diversity Plus: 3C Assay for Morphology Visualization (AID 2283025).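 Note: fitted both ways so gain or loss versus DMSO counts.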 The following applies: primary human endothelial cells (HUVEC). In short, it runs like this: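 HUVEC, 3C system; light microscopy of morphology at 24 h post-dose. Bidirectional fit vs DMSO baseline. Secondary readout, background-control function.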
Read-out in assay [20]: Transforming growth factor beta 1 (TGFb1), TGFB1 (gene 7040)
Description: BSK_BE3C_TGFb1: BioMAP Diversity Plus: BE3C Assay for Transforming growth factor beta 1 (TGFb1) Biomarker Activity (AID 2283036;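 for outcome: TGF-b1 protein level measured by ELISA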). The following applies: primary human bronchial epithelial cells; actives raise or lower the signal. In short, it runs like this: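 Read-out: ELISA for TGF-b1 in primary human bronchial epithelial cultures, 24 h post-dose. Bidirectional curve fitting vs DMSO control; gain or loss of signal both scored.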

Where “and” joins values, the source holds several entries; their conditions need not be identical. Identical values can stand only once. Records with an inconclusive call do not appear. Some compounds were tested as several samples or in several runs, with calls that do not always agree. Calls of active or inactive are those of the source. Rule for the calls, unless noted: active = hit-call score of the fitted dose curve at least 0.9, where 1 is the maximum; inactive = score below 0.9.

Sequence of human Vitamin D Receptor (VDR), VDR (gene 7421) (P11473 whole entry, looked up, the tested form may be a part): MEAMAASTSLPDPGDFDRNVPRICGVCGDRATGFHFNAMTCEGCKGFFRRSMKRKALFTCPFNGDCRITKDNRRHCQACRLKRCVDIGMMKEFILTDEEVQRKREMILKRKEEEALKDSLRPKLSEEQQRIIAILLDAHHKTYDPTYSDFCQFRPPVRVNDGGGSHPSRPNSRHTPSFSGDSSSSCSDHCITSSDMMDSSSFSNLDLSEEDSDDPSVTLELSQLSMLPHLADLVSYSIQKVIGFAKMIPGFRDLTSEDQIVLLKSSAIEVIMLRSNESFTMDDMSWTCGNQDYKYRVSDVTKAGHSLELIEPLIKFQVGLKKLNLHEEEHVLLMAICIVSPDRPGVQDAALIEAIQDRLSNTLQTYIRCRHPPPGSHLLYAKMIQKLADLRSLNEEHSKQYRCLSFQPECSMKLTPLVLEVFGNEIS

With `O=C(Cl)C(F)(F)C(F)(F)C(F)(F)C(F)(F)C(F)(F)C(F)(F)F`, the half-maximal activity concentration (AC50) in assay [1] is 27 µM (active); in [5], 29.3 µM (active) and 30 µM (active). Besides, the outcome in assay [1], in [2], in assay [3], in assay [4], in assay [5] and in [6] was inactive. The result in assay [7], in assay [8], in assay [9], in [10], in [11] and in [12] was inactive. Further, the result in assay [13], in assay [14], in assay [15], in assay [16], in assay [17] and in assay [18] was inactive.
As for `C[C@]12CC[C@H]3C(=CCc4cc(O)ccc43)[C@@H]1CCC2=O`, the result in assay [1], in assay [2], in [3], in assay [4], in assay [5] and in assay [19] was inactive. For the same compound, the result in [6], in [7], in assay [8], in assay [9], in assay [10] and in [11] was inactive. Besides, the result in [12], in [13], in [15], in assay [20], in [16] and in assay [17] was inactive. Also, in [18], the outcome was inactive. For the same compound, the AC50 in [14] was 6.48 µM (active).
Turning to `O=C(O)C(F)(F)C(F)(F)C(F)(F)OC(F)(C(F)(F)F)C(F)(F)F`, the outcome in assay [1], in assay [2], in assay [3], in assay [4], in assay [5] and in assay [6] was inactive. In addition, the result in assay [7], in [8], in [9], in assay [10], in [11] and in [12] was inactive. Also, the outcome in [13], in assay [14], in assay [15], in assay [16], in assay [17] and in assay [18] was inactive. For the same compound, the AC50 in [5] was 37 µM (active).
With `O=C(O)C(F)(F)OC(F)(F)C(F)(F)OC(F)(F)C(F)(F)OC(F)(F)F`, the outcome in [1], in [2], in assay [3], in [4], in [6] and in assay [7] was inactive. Further, the result in [8], in [9], in assay [10], in [11], in [12] and in [13] was inactive. Further, the result in assay [14], in assay [15], in assay [16], in [17] and in assay [18] was inactive. In addition, the half-maximal activity concentration (AC50) in [5] is 2.78 µM (active) and 3.97 µM (active) and 11.8 µM (active); in assay [12], 9.98 µM (active); in assay [14] it was 7.49 µM (active).
As to `O=C(O)CCC(F)(F)C(F)(F)C(F)(F)F`, the result in [1], in assay [2], in assay [3], in assay [4], in assay [5] and in assay [6] was inactive. Besides, the outcome in assay [7], in [8], in [9], in assay [10], in assay [11] and in assay [12] was inactive. Further, the result in assay [13], in [14], in [15], in [16], in assay [17] and in assay [18] was inactive.
`O=C1C=CC(=O)N1c1ccc(Cc2ccc(N3C(=O)C=CC3=O)cc2)cc1`: the half-maximal activity concentration (AC50) is 7.33 µM (active) in assay [1]; 12 µM (active) in [2]; 11.5 µM (active) in assay [4]; 4.99 µM (active) in assay [5]; 5.63 µM (active) in [19]; 7.11 µM (active) in assay [6]. In addition, the AC50 in assay [7] is 12.1 µM (active); in [8] it was 3.04 µM (active); in assay [9], 11.3 µM (active); in [10], 9.9 µM (active); in [11], 10.6 µM (active); in [12], 2.8 µM (active). For the same compound, the concentration at half-maximal activity (AC50) in [13] was 9.59 µM (active); in assay [14], 2.6 µM (active); in assay [15], 6.3 µM (active); in assay [20], 1.6 µM (active); in assay [16], 3.54 µM (active); in assay [17], 2.62 µM (active). Further, the half-maximal activity concentration (AC50) in assay [18] was 3.31 µM (active). For the same compound, in [3], the outcome was inactive.

The record behind these values is PubChem BioAssay (EPA / NIEHS).
